From PubChem BioAssay AID624040 (The Scripps Research Institute Molecular Screening Center, 2012)
Among all 360,000 compounds or so, about 2,100 (0.58%) were called active. This excerpt belongs to a sample that is enriched for actives. Values without a mark were called inactive.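 Rule for the calls: active = inhibition above a per-plate cutoff, the mean of that plate's test compounds plus 3 SD (cut at about 27% in these data); inactive = the rest.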

The compounds below were run against Muscarinic acetylcholine receptor M5 (Homo sapiens) (UniProt P08912) (assay: CHRM5 blockers of acetylcholine calcium response – CHO cells, Fluo-8 calcium fluorescence, primary screen (AID 624040;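 note: 0% = acetylcholine EC80 with DMSO and 100% = DMSO without agonist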)). Settings: CHO-hM5 cells, ACh EC80, at 3 µM, active compounds read high.
Muscarinic acetylcholine receptor M5 (Homo sapiens), sequence (P08912 whole entry, looked up): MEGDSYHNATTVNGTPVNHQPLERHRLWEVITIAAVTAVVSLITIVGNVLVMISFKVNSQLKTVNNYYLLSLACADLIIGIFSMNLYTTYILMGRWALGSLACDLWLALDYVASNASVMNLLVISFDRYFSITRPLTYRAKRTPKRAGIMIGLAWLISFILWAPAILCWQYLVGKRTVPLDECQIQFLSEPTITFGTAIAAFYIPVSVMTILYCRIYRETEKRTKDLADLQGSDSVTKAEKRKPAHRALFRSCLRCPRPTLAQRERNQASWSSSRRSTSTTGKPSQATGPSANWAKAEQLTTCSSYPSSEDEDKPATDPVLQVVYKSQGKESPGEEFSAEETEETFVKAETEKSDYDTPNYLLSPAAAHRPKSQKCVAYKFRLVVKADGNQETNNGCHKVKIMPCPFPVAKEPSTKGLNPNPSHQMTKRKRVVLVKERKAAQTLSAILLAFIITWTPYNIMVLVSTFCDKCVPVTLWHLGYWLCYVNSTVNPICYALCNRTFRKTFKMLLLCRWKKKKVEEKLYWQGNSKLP
`Cc1sc(NC(=O)C2C3CCC(O3)C2C(=O)O)c(C(=O)OC(C)C)c1-c1ccc(Cl)cc1` (configuration not stated) gave an inhibition of -0.97%.
With `CCOCCn1[nH]c2ccccc2c1=O` the inhibition was 3.03%.
Work on `COC(C/C=C/C(=O)[C@@H](C)OCc1ccccc1)OC` yielded an inhibition of 3.64%.
`CCN1CCN(C(=O)N[C@@H](C(=O)N[C@@H]2C(=O)N3C(C(=O)O)=C(CSc4nnnn4C)CS[C@H]23)c2ccc(O)cc2)C(=O)C1=O` gave an inhibition of -7.79%.
Work on `COc1ccccc1CNc1nc(Nc2ccccc2Cl)c2sccc2n1` yielded an inhibition of 11.1%.
For `Nc1c(C(=O)c2cccs2)sc2nsc(SCCN3CCCCC3)c12`, the inhibition was 47.4% (active).
With `Cc1cc(NS(=O)(=O)c2ccc(NC(=O)c3cccc(OC(F)F)c3)cc2)nc(C)n1` the inhibition was -2.8%.
`CN(C)c1ccc(/C=C2\NC(=S)N(Cc3ccccc3)C2=O)cc1` was tested, and the inhibition was 52.7% (active).
`Cc1ccc(OCc2cc(C(=O)N(C)CCn3ccnc3C)no2)cc1C` was tested, and the inhibition was -4.53%.
For `O=C(Cc1ccc(S(=O)(=O)N2CCOCC2)s1)N1CCN(c2ccc(C(F)(F)F)cc2[N+](=O)[O-])CC1`, the inhibition was 17.4%.
Compound `Cc1c(C)c(C)c(S(=O)(=O)N2CCC3(CC2)OCCO3)c(C)c1C` has an inhibition of 5.79%.
For `COc1cc(C(=O)NCc2nnc(SCC(=O)Nc3nc4ccc(C)cc4s3)o2)cc(OC)c1OC`, the inhibition was -2.26%.
With `CN(C)C1CN(Cc2cn(Cc3ccccc3)nn2)S(=O)(=O)C1` (configuration not stated) the inhibition was 0.6%.
For `C=CCC(NC(=O)Cc1ccccc1)C(=O)NCCC` (configuration not stated), the inhibition was -3.26%.
`Cc1cccc(C(=O)NCC(=O)OCC(=O)N(C)CC(=O)Nc2ccccc2Cl)c1` was tested, and the inhibition was 9.75%.
In the case of `CN(C)C(=O)c1ccc(NC(=O)c2ccccc2-c2ccccc2)cc1`, the inhibition is reported as 12.5%.
In the case of `CC1CCC2(CC1)NC(=O)N(Cc1nnc(-c3cccs3)o1)C2=O` (configuration not stated), the inhibition is reported as 8.17%.
For `CCCC(C(=O)OCCN(CC)CC)(c1ccccc1)c1ccccc1`, the inhibition was 48.8% (active).
With `O=C(/C=C(O)/C=C/c1ccc(O)cc1)/C=C/c1ccc(O)cc1` the inhibition was 54.8% (active).
`CC(C)C(=O)Nc1nnc(Sc2ccc(N(C)C)cc2)s1` showed an inhibition of -0.86%.
In the case of `O=C1C2C3C=CC(C3)C2C(=O)N1c1ccc(-c2nc3ccccc3c(=O)o2)cc1` (configuration not stated), the inhibition is reported as -6.13%.
In the case of `CCOc1ccc(CCN2C(=S)N([C@@H](CC(C)C)CN3CCC[C@@H]3CN3C(=S)NC[C@@H]3Cc3ccc(O)cc3)C[C@@H]2Cc2ccc(O)cc2)cc1`, the inhibition is reported as 0.29%.
Compound `Cc1ccc(C(c2nnnn2CS(=O)(=O)c2ccc(C)cc2)N2CCC(C(N)=O)CC2)cc1` (configuration not stated) has an inhibition of -9.51%.
`CC(=O)OCC(COC(C)=O)OC(C)=O` was tested, and the inhibition was -2.99%.
With `CN(C)CC/C=C1\c2ccccc2CSc2ccccc21` the inhibition was 99.1% (active).
`CC(=O)c1c(N2CCOCC2)nc(=S)n(Cc2ccccc2)c1C` was tested, and the inhibition was 10%.
For `COc1ccc(CNC(=O)COc2cccnc2[N+](=O)[O-])cc1`, the inhibition was 8.36%.
`CC(C[N+](C)(C)C)OC(N)=O` (configuration not stated) was tested, and the inhibition was 74.8% (active).
`CC(Sc1sc(=S)sc1SC(C)C(=O)O)C(=O)O` (configuration not stated) showed an inhibition of 0.68%.
For `CCCCCCC(O)(CCN1CCCCC1)c1ccccc1` (configuration not stated), the inhibition was 97.8% (active).
`COc1ccc(Cn2cc(CN3CCS(=O)(=O)N(Cc4ccc(-c5cccc(Cl)c5)cc4)C(C)C3=O)nn2)cc1` (configuration not stated) showed an inhibition of -2.91%.
Compound `CCCc1cc(C(=O)N2CCCC(CO)(CCCc3ccccc3)C2)n(C)n1` (configuration not stated) has an inhibition of 17%.
Work on `NC1=NC[C@@H](Cc2ccc(O)cc2)N1CC1CCCCC1` yielded an inhibition of 9.28%.
With `COc1ccccc1NC(=O)CSc1nnc(-c2ccoc2C)n1CCc1ccccc1` the inhibition was 6.68%.
Work on `Cc1cc(-c2ccc(S(=O)(=O)N3CCc4ccccc4C3)s2)on1` yielded an inhibition of 5.38%.
`CN(C)C1=NC[C@H](Cc2ccccc2)N1CCc1ccc(F)cc1` was tested, and the inhibition was 2.48%.
In the case of `Cc1cc(CN(C)C(=O)c2cc(COc3ccc(C)c(C)c3)on2)n[nH]1`, the inhibition is reported as -7.18%.
With `CCc1ccccc1NC(=O)NCCN1CCCCC1` the inhibition was -5.44%.
`N#CCc1ccc(NC(=O)c2ccccc2C(=O)Nc2ccc(CC#N)cc2)cc1` gave an inhibition of 2.31%.
In the case of `N#Cc1c(NC(=O)c2ccc(N3CCOCC3)c([N+](=O)[O-])c2)sc2c1CCCC2`, the inhibition is reported as 2.95%.
With `O=S(=O)(NCCc1ccc(Cl)cc1)c1cccs1` the inhibition was 2.77%.
In the case of `CCc1c(Nc2ccccc2Cl)nc(N)[nH]c1=O`, the inhibition is reported as 6.79%.
Work on `CCOC(=O)c1c(S(=O)(=O)Nc2ccc(CN3CCC(C)CC3)cc2)c(C)n(C)c1C` yielded an inhibition of 0.52%.
For `N#CCCN(C(=S)Nc1ccc(Cl)c(Cl)c1)C1CCCCC1`, the inhibition was 24.6%.
`CC(C)(C)NC(=O)CN(C(=O)c1ccc(Cl)nc1)c1cccc2ccccc12` showed an inhibition of 0.44%.
In the case of `CCN(CC)CCC(c1ccc2c(c1)OCO2)c1c(OC)cc(OC)c2c(-c3ccccc3)cc(=O)oc12` (configuration not stated), the inhibition is reported as 7.48%.
Work on `O=C(COC(=O)c1cccnc1Cl)Nc1ccc(S(=O)(=O)N2CCOCC2)cc1` yielded an inhibition of 13.3%.
With `CCCCCCCCCCOC(=O)Cn1c(COc2cccc(OC)c2)[n+](C)c2ccccc21` the inhibition was 31% (active).
With `COc1ccc(C(c2nnnn2C2CCCC2)N2CCN(C/C=C/c3ccccc3)CC2)cc1` (configuration not stated) the inhibition was 42% (active).
`Cc1ccc(-c2c[n+](CC(=O)Nc3ccccc3)c3n2CCC3)cc1` gave an inhibition of 2.52%.
With `O=S(=O)(Nc1ccccc1)c1ccc(NS(=O)(=O)c2cccs2)cc1` the inhibition was 3.98%.
With `COc1ccc(CNS(=O)(=O)c2cc(-c3cc(C)no3)ccc2C(C)C)cc1` the inhibition was 27.2% (active).
For `O=C(CCC1CCCCC1)Nc1cc(C(F)(F)F)ccc1N1CCOCC1`, the inhibition was 10.2%.
`CCOc1ccc(C(=O)NCC(=O)N2CCCCCCC2)cc1OCC` gave an inhibition of 1.82%.
For `CCN1CCN(c2ccc([N+](=O)[O-])cc2C(=O)c2ccc(Cl)cc2)CC1`, the inhibition was 78.8% (active).
In the case of `COc1ccccc1C(CNC(=O)c1ccc(C)c(S(=O)(=O)N2CCCCC2)c1)N(C)C` (configuration not stated), the inhibition is reported as 98.7% (active).
With `CC(C)c1ccc(/C=C2\NC(=O)NC2=O)cc1` the inhibition was -18.6%.
For `CCN(CC)C(=O)C1CCCN(Cc2cccc(Cl)c2)C1` (configuration not stated), the inhibition was 2.81%.
For `CC1OC2C(OC1C)N(S(C)(=O)=O)CCN2S(C)(=O)=O` (configuration not stated), the inhibition was -2.68%.
For `CCOc1ccc2[nH]c(=O)c(CN(CCCO)S(=O)(=O)c3ccc(F)cc3)cc2c1`, the inhibition was 11.3%.
In the case of `O=C(CSc1nn(-c2ccc(F)cc2)c(=S)s1)NC1CCS(=O)(=O)C1` (configuration not stated), the inhibition is reported as 2.55%.
`CCC(C(=O)OCCN(CC)CC)c1ccccc1` (configuration not stated) was tested, and the inhibition was 67.6% (active).
`C[C@H](NC(=O)c1[nH]cnc1C(=O)Nc1nccs1)c1ccccc1` gave an inhibition of 11.9%.
`O=C(NCc1cccnc1)c1nc(-c2cccs2)no1` was tested, and the inhibition was 5.2%.
For `OC(c1ccccc1)(c1ccccc1)C1CCN(CCCOc2ccccc2)CC1`, the inhibition was 97.1% (active).
Compound `Cc1ccc(C(=O)N/C(=C/c2ccco2)C(=O)NCCc2c[nH]c3ccccc23)cc1C` has an inhibition of 0.84%.
With `COc1ccc(OCC(O)CNC(=O)Nc2ccc(Cl)cc2)cc1` (configuration not stated) the inhibition was 12.7%.
`CCc1ccc(N(C(=O)c2csnn2)C(C(=O)NC2CCCCC2)c2cccnc2)cc1` (configuration not stated) showed an inhibition of -0.48%.
With `CCOc1cc(C(C(=O)NCC2CCCO2)N(C(=O)Cn2nnc3ccccc32)c2cccc(OC)c2)ccc1O` (configuration not stated) the inhibition was 31.8% (active).
For `CCOC(=O)c1nc(-c2ccc3c(c2)OCO3)[nH]c1C`, the inhibition was 3.11%.
Work on `CCOC(=O)N1CCC(NC(=O)Cn2cc3c(n2)CCCCC3)CC1` yielded an inhibition of 0.05%.
Work on `Cc1ccn2c(=O)c(C(=O)NCCC3=CCCCC3)c(O)nc2c1` yielded an inhibition of 2.86%.
`O=C(CCl)Nc1ccc(Sc2ccc(NC(=O)CCl)cc2)cc1` was tested, and the inhibition was 2.24%.
With `COc1ccccc1NC(=S)N1CCN(C(c2ccccc2)c2ccccc2)CC1` the inhibition was 32.8% (active).
With `COC(=O)c1ccccc1NC(=O)CN(Cc1ccc(Cl)cc1)S(C)(=O)=O` the inhibition was 5.2%.
In the case of `O=C(CSc1nccn1-c1cccc(F)c1)NC1CCCC1`, the inhibition is reported as 0.21%.
`O=C(c1cc(C(=O)N2CCN(c3ccc(F)cc3)CC2)cc([N+](=O)[O-])c1)N1CCN(c2ccc(F)cc2)CC1` was tested, and the inhibition was 29.5% (active).
`COc1cccc(/C=C2\SC(=N)N(c3ccc(F)cc3)C2=O)c1` gave an inhibition of 11%.
For `COC(CCN(C)C)(c1ccccc1)c1ccccc1`, the inhibition was 11.5%.
`CCC(C)(C)NC(=O)c1cc([N+](=O)[O-])ccc1N1CCCCC1` gave an inhibition of 6.53%.
In the case of `O=C(Cc1ccc(S(=O)(=O)N2CCOCC2)s1)NCCOc1ccccc1F`, the inhibition is reported as -4.35%.
With `CCN(CC)S(=O)(=O)c1ccc2nc(CSc3nnnn3-c3ccc(O)cc3)[nH]c2c1` the inhibition was 10.1%.
In the case of `CCOc1ccc(Br)cc1CSC(=N)N`, the inhibition is reported as 30.2% (active).
`CCC1CCC/C1=N\NC(=O)c1ccc(Cl)cc1` (configuration not stated) was tested, and the inhibition was 27.5% (active).
`COc1cc(C(CCN2CCN(c3ccccc3)CC2)c2c(OC)cc(OC)c3ccc(=O)oc23)cc(OC)c1OC` (configuration not stated) gave an inhibition of 17%.
`NC(=O)C1(N2CCCCC2)CCN(C2CC(=O)N(Cc3ccc(N4CCCC4=O)cc3)C2=O)CC1` (configuration not stated) gave an inhibition of -5.49%.
`O=C(COc1ccccc1)Nc1cc2c3c(c1)CC(=O)N3CCC2` showed an inhibition of -0.99%.
`Cc1nc(CN(C)C(=O)CC2C(=O)NCCN2Cc2ccc(F)cc2)cs1` (configuration not stated) was tested, and the inhibition was -22.7%.
`Cc1nnc(SCCCCSc2nnc(C)c(=O)[nH]2)[nH]c1=O` showed an inhibition of -7.67%.
`C=CC1=C(C(=O)O)N2C(=O)[C@@H](NC(=O)/C(=N/OCC(=O)O)c3csc(N)n3)[C@H]2SC1` showed an inhibition of -2.27%.
`CCCCCCCCn1c2c(c(=N)c3c1CCC3)CCCC2` was tested, and the inhibition was 32.9% (active).
In the case of `O=[N+]([O-])c1c(NCCO)cc(Sc2nc3ccccc3s2)c2nonc12`, the inhibition is reported as 29.2% (active).
With `N#Cc1c(-c2ccccc2)c(-c2ccccc2)n[nH]c1=O` the inhibition was 31.9% (active).
In the case of `COc1ccccc1CNC(=O)COn1nnc2ccc(S(=O)(=O)N3CCOCC3)cc21`, the inhibition is reported as 4.42%.
`CCOC(=O)CCP(=O)(O)C(O)(c1ccccc1)c1ccccc1` showed an inhibition of -4.02%.
In the case of `CC(C)NS(=O)(=O)c1ccc(OCC(=O)NC2CCCCCC2)cc1`, the inhibition is reported as 1.3%.
`Cc1ccc(C(=O)N2CCCc3ccccc32)c(Cl)c1` gave an inhibition of 16.7%.
